From the supplement of paper PMC10849652
Targets with a hit are over-represented here; the source holds about 7,900 in all. About 0.6% of all pairs of compound and target were hits. Unmarked numbers belong to inactive results.

Columns and labels:
Test in all cases: log2 fold change, soluble protein after heating vs DMSO (PISA); higher = thermal stabilisation; K562 cells, 10 uM, 30 min; active = over 0.2 and 3.5 SD of the protein, either way, in both replicates (recomputed)
erlotinib = compound: C#Cc1cccc(Nc2ncnc3cc(OCCOC)c(OCCOC)cc23)c1 [erlotinib]
Method in brief: (§1)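 Quantification of soluble protein used TMTpro 16plex LC-MS/MS, with channel sums equalised. Samples were the supernatant after 21,000xg for 90 min of pooled aliquots from K562 cells (2×10^6 cells/mL) treated with 10 μM compound for 30 min, heated for 3 min over 48°C-58°C, and extracted in PBS with 0.5% NP-40 at 4°C. Values, from duplicates, describe thermal stability against control samples on a log2 fold-change scale.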

[1] = compound: C/C(=N\NC(=O)C1=CC(=CC=C1)S(=O)(=O)N2CCOCC2)/C3=C(C=CC(=C3)Cl)O
Method in brief: as §1

[2] = compound: C1=CC(=C(C=C1Cl)C2=NC3=NC=CN=C3C(=N2)NC4=CC=NC=C4)F
Method in brief: as §1

[3] = compound: C1=CC(=CC=C1C2=NC3=C(N2)C=C(C=C3)C(=O)N)OC4=CC=C(C=C4)Cl
Method in brief: as §1

[4] = compound: C1=CC2=C(C=CC(=C2)/C=C\3/C(=O)NC(=NCC4=CC=CS4)S3)N=C1
Method in brief: as §1

[5] = compound: C1=CC2=NC=CN=C2C=C1/C=C/3\C(=O)NC(=O)S3
Method in brief: as §1

[6] = compound: C1=CC=C(C=C1)C2=NC(=C(N2)C3=CC=NC=C3)C4=CC(=C(C=C4)Cl)O
Method in brief: as §1

[7] = compound: C1=CC=C2C(=C1)C3=NNC4=CC=CC(=C43)C2=O
Method in brief: as §1

[8] = compound: C1CCN(C1)C(=O)NC2=CC=CC(=C2)NC3=NC=C(C(=N3)NCCC4=CN=CN4)Br
Method in brief: as §1

[9] = compound: C1CN(CCC1(CC2=CC=C(C=C2)Cl)N)C3=NC=NC4=C3C=CN4
Method in brief: as §1

IRAK-1-4 Inhibitor I = compound: C1COCCN1CCN2C3=CC=CC=C3N=C2NC(=O)C4=CC(=CC=C4)[N+](=O)[O-] [IRAK-1-4 Inhibitor I]
Method in brief: as §1

ibrutinib = compound: C=CC(=O)N1CCC[C@@H](n2nc(-c3ccc(Oc4ccccc4)cc3)c3c(N)ncnc32)C1 [ibrutinib]
Method in brief: as §1

[10] = compound: CC(=O)c1cnc2ccc(-c3cc(Cl)c(O)c(Cl)c3)nc2c1N[C@H]1CC[C@H](CN(C)C)CC1
Method in brief: as §1

ralimetinib = compound: CC(C)(C)Cn1c(N)nc2ccc(-c3[nH]c(C(C)(C)C)nc3-c3ccc(F)cc3)nc21 [ralimetinib]
Method in brief: as §1

[11] = compound: CC(C)(O)CC(=O)NCCn1ccc2ncnc(Nc3ccc(Oc4cccc(C(F)(F)F)c4)c(Cl)c3)c21
Method in brief: as §1

[12] = compound: CC(C)C1=C2N=C(C=C(N2N=C1)NCC3=CC=CC=C3)NCCCCCCN
Method in brief: as §1

[13] = compound: CC(C)C[C@@H](C=O)NC(=O)[C@H](CC(C)C)NC(=O)[C@H](CC(C)C)NC(=O)OCc1ccccc1
Method in brief: as §1

pinometostat = compound: CC(C)N(C[C@H]1O[C@@H](n2cnc3c(N)ncnc32)[C@H](O)[C@@H]1O)[C@H]1C[C@@H](CCc2nc3cc(C(C)(C)C)ccc3[nH]2)C1 [pinometostat]
Method in brief: as §1

[14] = compound: CC1=C(C(CC(=O)N1)C2=CC=C(C=C2)C(F)(F)F)C(=O)NC3=C(C=C4C(=C3)C=NN4)F
Method in brief: as §1

[15] = compound: CC1=C(C2=C(C=C1)C(=O)C3=CC=CC=C3N2CCCN)C
Method in brief: as §1

Sequence of UniProt P20585 (P20585 whole entry, looked up): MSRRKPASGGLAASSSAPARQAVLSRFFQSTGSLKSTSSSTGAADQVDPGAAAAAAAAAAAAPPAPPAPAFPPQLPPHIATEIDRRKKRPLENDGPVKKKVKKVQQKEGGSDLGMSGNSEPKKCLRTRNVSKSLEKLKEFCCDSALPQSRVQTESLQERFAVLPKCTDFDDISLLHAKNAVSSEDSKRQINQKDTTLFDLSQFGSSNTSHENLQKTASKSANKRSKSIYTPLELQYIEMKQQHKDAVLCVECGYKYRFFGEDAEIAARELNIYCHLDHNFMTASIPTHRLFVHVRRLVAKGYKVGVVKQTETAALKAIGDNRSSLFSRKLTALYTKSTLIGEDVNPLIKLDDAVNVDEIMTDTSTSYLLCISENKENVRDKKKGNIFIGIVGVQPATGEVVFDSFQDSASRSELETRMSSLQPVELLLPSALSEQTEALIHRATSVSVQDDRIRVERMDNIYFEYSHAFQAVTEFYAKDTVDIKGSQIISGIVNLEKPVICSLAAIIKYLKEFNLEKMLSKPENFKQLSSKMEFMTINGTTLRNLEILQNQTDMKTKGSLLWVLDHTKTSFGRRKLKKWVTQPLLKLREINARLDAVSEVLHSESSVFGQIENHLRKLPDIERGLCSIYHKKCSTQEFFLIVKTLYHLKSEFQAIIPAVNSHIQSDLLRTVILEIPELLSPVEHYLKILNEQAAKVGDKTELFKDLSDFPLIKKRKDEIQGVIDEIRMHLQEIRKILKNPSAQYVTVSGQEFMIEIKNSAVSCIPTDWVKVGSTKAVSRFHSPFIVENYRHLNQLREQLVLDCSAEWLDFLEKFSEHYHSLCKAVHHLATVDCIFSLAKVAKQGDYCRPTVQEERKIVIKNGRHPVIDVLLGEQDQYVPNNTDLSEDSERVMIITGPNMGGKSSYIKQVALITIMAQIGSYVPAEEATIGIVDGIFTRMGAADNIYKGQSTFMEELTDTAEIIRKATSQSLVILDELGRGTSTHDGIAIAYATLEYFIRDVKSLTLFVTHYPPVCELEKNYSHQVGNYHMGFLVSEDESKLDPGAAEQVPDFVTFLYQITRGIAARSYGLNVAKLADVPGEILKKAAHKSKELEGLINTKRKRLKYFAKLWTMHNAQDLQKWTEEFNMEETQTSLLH
Sequence of UniProt P17568 (P17568 whole entry, looked up): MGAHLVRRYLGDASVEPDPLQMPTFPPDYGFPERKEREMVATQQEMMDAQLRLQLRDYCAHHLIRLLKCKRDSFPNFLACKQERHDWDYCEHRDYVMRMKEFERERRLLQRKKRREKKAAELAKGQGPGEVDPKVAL
Sequence of UniProt Q12986 (Q12986 whole entry, looked up): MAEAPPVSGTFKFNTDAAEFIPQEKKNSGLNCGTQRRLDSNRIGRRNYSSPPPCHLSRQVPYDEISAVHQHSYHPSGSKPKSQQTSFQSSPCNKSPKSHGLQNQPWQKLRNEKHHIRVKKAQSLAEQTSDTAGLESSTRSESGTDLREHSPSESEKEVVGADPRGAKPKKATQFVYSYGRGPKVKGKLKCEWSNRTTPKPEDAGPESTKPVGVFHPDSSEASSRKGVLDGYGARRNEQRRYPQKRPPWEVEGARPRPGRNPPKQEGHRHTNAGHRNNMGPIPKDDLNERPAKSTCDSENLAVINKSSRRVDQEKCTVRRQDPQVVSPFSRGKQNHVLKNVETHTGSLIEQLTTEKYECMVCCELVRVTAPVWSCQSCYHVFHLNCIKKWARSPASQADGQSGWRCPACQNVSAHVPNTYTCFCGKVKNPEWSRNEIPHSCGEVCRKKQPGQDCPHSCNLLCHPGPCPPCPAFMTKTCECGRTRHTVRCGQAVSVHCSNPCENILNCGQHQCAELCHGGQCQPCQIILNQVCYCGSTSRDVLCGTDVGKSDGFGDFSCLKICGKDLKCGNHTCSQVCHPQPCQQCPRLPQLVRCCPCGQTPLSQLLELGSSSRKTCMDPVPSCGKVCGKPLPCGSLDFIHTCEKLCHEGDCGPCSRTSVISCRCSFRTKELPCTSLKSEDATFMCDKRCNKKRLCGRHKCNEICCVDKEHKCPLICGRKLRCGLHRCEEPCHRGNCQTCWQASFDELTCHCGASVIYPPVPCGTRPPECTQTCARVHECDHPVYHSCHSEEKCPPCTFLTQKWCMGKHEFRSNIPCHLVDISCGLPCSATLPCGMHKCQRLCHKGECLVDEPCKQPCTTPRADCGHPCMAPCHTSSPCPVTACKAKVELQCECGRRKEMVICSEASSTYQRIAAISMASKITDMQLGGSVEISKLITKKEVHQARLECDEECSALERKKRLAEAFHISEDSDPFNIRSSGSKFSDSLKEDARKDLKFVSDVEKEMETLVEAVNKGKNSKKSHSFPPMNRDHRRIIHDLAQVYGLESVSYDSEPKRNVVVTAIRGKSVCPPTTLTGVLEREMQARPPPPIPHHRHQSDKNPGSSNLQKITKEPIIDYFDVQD
Sequence of UniProt P03905 (P03905 whole entry, looked up): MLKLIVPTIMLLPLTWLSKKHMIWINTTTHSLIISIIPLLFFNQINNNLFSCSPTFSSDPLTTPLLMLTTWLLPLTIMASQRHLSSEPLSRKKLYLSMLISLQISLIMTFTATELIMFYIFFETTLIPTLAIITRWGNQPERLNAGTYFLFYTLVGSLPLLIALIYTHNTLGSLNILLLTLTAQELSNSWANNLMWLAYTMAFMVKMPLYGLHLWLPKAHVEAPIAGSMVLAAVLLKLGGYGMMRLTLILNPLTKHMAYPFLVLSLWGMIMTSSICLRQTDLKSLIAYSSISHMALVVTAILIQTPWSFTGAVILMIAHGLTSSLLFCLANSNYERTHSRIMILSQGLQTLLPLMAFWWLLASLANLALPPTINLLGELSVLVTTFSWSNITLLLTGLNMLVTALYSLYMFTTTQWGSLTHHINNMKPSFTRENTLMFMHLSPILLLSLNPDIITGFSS
Sequence of UniProt Q12968 (Q12968 whole entry, looked up): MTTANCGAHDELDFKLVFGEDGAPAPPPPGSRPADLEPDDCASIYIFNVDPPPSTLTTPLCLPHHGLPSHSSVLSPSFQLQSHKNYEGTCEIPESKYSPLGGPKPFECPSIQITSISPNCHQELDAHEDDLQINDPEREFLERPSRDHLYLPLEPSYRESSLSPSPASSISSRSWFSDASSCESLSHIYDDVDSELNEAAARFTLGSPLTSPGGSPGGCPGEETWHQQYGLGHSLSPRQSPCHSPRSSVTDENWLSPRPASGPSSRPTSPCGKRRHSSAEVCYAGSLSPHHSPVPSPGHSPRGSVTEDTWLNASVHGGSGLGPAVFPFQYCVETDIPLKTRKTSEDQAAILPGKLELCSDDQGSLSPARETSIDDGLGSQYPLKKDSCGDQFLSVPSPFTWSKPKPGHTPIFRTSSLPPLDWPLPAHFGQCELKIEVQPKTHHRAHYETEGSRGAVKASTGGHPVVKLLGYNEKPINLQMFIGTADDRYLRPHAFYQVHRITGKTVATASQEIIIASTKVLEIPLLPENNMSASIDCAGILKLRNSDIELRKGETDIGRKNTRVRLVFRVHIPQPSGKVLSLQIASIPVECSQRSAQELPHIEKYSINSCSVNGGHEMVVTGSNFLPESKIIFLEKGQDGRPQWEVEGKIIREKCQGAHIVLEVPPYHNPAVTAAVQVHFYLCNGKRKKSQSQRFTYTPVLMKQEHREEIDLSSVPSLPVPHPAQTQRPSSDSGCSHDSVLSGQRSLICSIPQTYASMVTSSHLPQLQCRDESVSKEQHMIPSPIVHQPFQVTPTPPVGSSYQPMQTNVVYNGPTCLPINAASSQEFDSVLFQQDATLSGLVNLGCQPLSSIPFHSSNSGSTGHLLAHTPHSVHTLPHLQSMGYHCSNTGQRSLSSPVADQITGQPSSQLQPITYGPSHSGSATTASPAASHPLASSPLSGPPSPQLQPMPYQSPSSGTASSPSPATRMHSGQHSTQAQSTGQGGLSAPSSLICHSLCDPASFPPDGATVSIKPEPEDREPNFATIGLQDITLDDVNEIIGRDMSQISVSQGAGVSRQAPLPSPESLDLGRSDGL
Sequence of UniProt O43847 (O43847 whole entry, looked up): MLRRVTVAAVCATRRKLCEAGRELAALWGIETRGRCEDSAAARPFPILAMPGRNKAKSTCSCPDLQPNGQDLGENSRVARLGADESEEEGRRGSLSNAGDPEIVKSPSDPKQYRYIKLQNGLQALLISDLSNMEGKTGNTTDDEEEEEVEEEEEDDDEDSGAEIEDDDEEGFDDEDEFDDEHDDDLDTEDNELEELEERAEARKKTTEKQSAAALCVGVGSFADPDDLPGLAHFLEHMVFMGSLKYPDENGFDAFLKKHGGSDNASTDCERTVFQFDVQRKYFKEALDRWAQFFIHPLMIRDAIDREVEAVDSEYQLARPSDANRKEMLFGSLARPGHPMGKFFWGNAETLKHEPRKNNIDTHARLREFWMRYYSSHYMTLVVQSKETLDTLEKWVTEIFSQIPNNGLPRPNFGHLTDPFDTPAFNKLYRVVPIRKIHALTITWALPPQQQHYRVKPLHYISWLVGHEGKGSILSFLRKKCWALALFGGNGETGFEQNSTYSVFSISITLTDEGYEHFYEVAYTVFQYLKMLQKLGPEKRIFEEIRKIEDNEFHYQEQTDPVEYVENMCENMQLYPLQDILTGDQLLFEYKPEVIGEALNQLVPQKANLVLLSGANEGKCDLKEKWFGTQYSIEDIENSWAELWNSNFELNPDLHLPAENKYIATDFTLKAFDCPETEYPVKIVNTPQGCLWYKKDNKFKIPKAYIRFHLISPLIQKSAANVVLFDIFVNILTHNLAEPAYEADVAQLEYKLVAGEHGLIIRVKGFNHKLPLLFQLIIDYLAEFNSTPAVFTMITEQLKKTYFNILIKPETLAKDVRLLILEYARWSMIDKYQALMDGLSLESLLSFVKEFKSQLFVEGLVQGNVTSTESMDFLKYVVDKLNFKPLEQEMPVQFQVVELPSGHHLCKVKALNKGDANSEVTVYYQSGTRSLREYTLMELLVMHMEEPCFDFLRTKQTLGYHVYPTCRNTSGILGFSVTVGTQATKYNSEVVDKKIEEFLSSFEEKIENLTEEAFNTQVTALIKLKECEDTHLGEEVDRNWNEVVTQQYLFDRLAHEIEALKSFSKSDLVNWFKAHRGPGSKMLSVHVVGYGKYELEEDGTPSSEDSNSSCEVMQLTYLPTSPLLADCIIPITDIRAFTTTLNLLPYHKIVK

| Target | log2 fold change (erlotinib) | log2 fold change [1] | log2 fold change [2] | log2 fold change [3] | log2 fold change [4] | log2 fold change [5] | log2 fold change [6] | log2 fold change [7] | log2 fold change [8] | log2 fold change [9] | log2 fold change (IRAK-1-4 Inhibitor I) | log2 fold change (ibrutinib) | log2 fold change [10] | log2 fold change (ralimetinib) | log2 fold change [11] | log2 fold change [12] | log2 fold change [13] | log2 fold change (pinometostat) | log2 fold change [14] | log2 fold change [15] |
| --- | --- | --- | --- | --- | --- | --- | --- | --- | --- | --- | --- | --- | --- | --- | --- | --- | --- | --- | --- | --- |
| NFATC3 (UniProt Q12968) | 0.121 | 0.197 | 0.024 | 0 | 0.039 | -0.013 | -0.019 | -0.101 | -0.01 | -0.027 | -0.116 | 0.01 | -0.406 (active) | 0.386 (active) | -0.105 | -0.209 | 0.145 | 0.053 | 0.015 | -0.036 |
| NDUFB7 (UniProt P17568) | -0.027 | 0.015 | 0.038 | 0.04 | -0.011 | 0.061 | 0.031 | -0.007 | 0.037 | 0.041 | 0.012 | 0.008 | 0.007 | 0.079 | -0.034 | -0.002 | -0.055 | -0.017 | 0.014 | 0.004 |
| MRPS17 (UniProt Q9Y2R5) | -0.034 | -0.019 | -0.125 | 0.142 | -0.062 | 0 | 0.042 | 0.088 | -0.014 | -0.126 | -0.192 | 0.06 | -0.029 | 0.032 | -0.054 | 0.014 | 0.025 | -0.027 | -0.049 | -0.2 |
| NFX1 (UniProt Q12986) | 0.065 | -0.024 | -0.26 | 0.058 | 0.042 | -0.069 | -0.039 | -0.107 | 0.014 | 0.048 | -0.028 | 0.083 | -0.002 | 0.178 | 0.099 | -0.051 | 0.227 | 0.182 | 0.011 | -0.043 |
| MRPS15 (UniProt P82914) | -0.061 | -0.201 | -0.119 | 0.089 | 0.069 | 0.064 | 0.021 | 0.106 | -0.045 | -0.108 | -0.062 | -0.022 | -0.024 | 0.014 | -0.12 | -0.041 | 0.004 | 0.041 | -0.01 | -0.2 |
| MT-ND4 (UniProt P03905) | 0.152 | -0.077 | 0.053 | -0.028 | -0.026 | 0.044 | -0.009 | 0.078 | -0.007 | -0.036 | -0.005 | -0.092 | -0.236 | -0.06 | -0.094 | -0.124 | -0.054 | -0.135 | -0.065 | 0.056 |
| NRDC isoform 2 (UniProt O43847) | -0.016 | 0.081 | 0.012 | -0.024 | 0.021 | 0.024 | 0.027 | 0.057 | -0.046 | 0.049 | 0.003 | -0.033 | -0.026 | 0.011 | -0.04 | 0.053 | 0.029 | 0.015 | 0 | 0.037 |
| MSH3 (UniProt P20585) | 0.009 | 0.031 | 0.068 | 0.017 | 0.017 | 0.03 | 0.004 | -0.039 | 0.008 | -0.045 | -0.001 | -0.002 | 0.054 | -0.053 | 0.01 | 0.068 | 0.056 | 0.043 | 0.023 | 0.27 (active) |
